Compound activity from PubChem.
aSyn rescue = alpha-synuclein toxicity inhibition in yeast | Yeast expressing alpha-synuclein, growth rescue, BacTiter-Glo, 24 h | Potency, µM (highest dose often 46.1 µM), without a hit: at the top dose growth rescue (activation), most hits filed as activators | 370,000 tested, 0.14% active; also: % of control where 0% means no effect; nearly all actives have a fitted effect of over 65% in size
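Readout is rescue of growth in alpha-synuclein-expressing yeast, so inhibitors of toxicity appear as activators. Growth after 24 hr at 30 deg C in galactose medium is quantified by luminescence.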
FUS suppressor = suppressors of FUS proteinopathy in yeast. 390,000 tested, 0.24% active. S. cerevisiae FUS-expressing, growth rescue, OD600, 24 h. Potency, µM (titrated, usually from 76.6 µM), hits mostly activators;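 also: plate controls were DMSO vehicle for no effect and reference control for full effect; nearly all actives have a fitted effect of over 55% in size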
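Yeast expressing FUS under galactose induction, OD 0.005 in 2% galactose medium; compounds in a dilution series, 24 h at 30C. Growth rescue by absorbance at 600 nm; CP55940 positive control, DMSO negative.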
TDP43 rescue = rescues yeast growth from TDP-43 toxicity; TDP-43 expressing yeast growth rescue, BacTiter-Glo, 24 h; Potency, µM (top dose mostly 46.1 µM), for inactives: at the highest dose growth rescue (activation), usual class: activators; AID 652104; 410,000 tested, 1.8% active; also: % of control where 0% means no effect; nearly all actives have a fitted effect of over 50% in size
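Readout is BacTiter-Glo luminescence of cell growth, so inhibitors register as activators. TDP-43-expressing yeast at OD600=0.02 in galactose medium, after raffinose pregrowth to mid-log, were incubated with compound for 24 hr at 30 deg C.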
Abeta yeast res = compounds reversing amyloid beta toxicity in yeast; yeast expressing A-beta42, growth rescue, OD600, 48 h; response scale: 0% DMSO, 100% iron-clioquinol control; Potency, µM (highest dose often 46.1 µM), most hits filed as activators; 410,000 tested, 0.063% active; AID 1347071; also: nearly all actives have a fitted effect of over 55% in size
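Yeast A-beta toxicity model in growth medium with pinned compounds, 48 h at 30 C; growth read as absorbance at 600 nm. Normalized to FeCl3/clioquinol equimolar mix (positive) and DMSO (negative).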
Numbers without * were called inactive. The list is not random: actives were taken first. Their share in the collection is about 2.1%. Calls follow the shape of the dose curve; as a rule, active = well fitted curve in the direction sought with a large enough effect; inconclusive = small, poorly fitted or top-dose-only effect, or another doubt; inactive = no such curve, though single readings can be large; an effect the other way counts as inactive or inconclusive. Potency is read from the fitted curve at half-maximal effect.

How did O=C(N/N=C/c1cccc([N+](=O)[O-])c1O)c1cccs1 do in these assays?
aSyn rescue: 7.9µM*; TDP43 rescue: 27%; Abeta yeast res: inactive

How did C/C(=N\NC(=S)NCc1ccccc1)c1ccc(C(C)(C)C)cc1 do in these assays?
aSyn rescue: 9%; TDP43 rescue: 25%; Abeta yeast res: inconclusive

What do the screens show for `CN(C)c1ccc(N=Nc2ccc(/C=C/c3ccnc4ccccc34)cc2)cc1`?
aSyn rescue: 26%

How did COC(=O)[C@H]1C[C@@]2(N3CCCCC3)c3ccccc3N[C@H]2N1S(=O)(=O)c1ccc([N+](=O)[O-])cc1 do in these assays?
FUS suppressor: inactive

What do the screens show for `C(=C\c1ccccc1)/CSc1nnc(Cc2cccs2)n1-c1ccccc1`?
FUS suppressor: inactive

What do the screens show for `CCOc1ccccc1NC(=O)CN1C(=O)COc2ccc(C)cc21`?
aSyn rescue: -1%; FUS suppressor: inactive; TDP43 rescue: 11µM*; Abeta yeast res: inactive

Results for CCC[C@H]1[C@@H](NC(=O)C2CCCCC2)CC[C@@]23CCCN2C(=O)CCC[C@@H]13 ?
FUS suppressor: inactive

Results for C[C@H](CO)N1C[C@H](C)[C@@H](CN(C)S(=O)(=O)c2cccs2)Oc2c(NC(=O)Nc3ccccc3)cccc2C1=O ?
aSyn rescue: 1%; FUS suppressor: inconclusive; TDP43 rescue: -25%; Abeta yeast res: inactive

What do the screens show for `O=C(NC(=S)NCc1ccccc1)c1cccnc1`?
aSyn rescue: -1%; FUS suppressor: inactive; TDP43 rescue: 3%; Abeta yeast res: inactive

Results for Cc1c(CCNC(=O)Cc2ccc(F)cc2)sc2nc(-c3ccc(F)cc3)nn12 ?
FUS suppressor: inactive; TDP43 rescue: inconclusive; Abeta yeast res: inactive

What do the screens show for `COc1cc(CNn2c(C)n[nH]c2=S)cc(Cl)c1OCc1ccc(F)cc1`?
aSyn rescue: 0%; FUS suppressor: inactive; TDP43 rescue: 9%; Abeta yeast res: inactive

How did COc1ccccc1NC(=O)COc1cccnc1[N+](=O)[O-] do in these assays?
aSyn rescue: 9%; FUS suppressor: inactive; TDP43 rescue: 7.9µM*; Abeta yeast res: inactive

Results for CCOC(=O)c1cccc(N/C=C/C(=O)c2ccc(OC)c(OC)c2)c1 ?
aSyn rescue: 14µM*; FUS suppressor: inactive; TDP43 rescue: inconclusive; Abeta yeast res: inactive

How did O=C(CSc1ccc2c(c1)OCCO2)Nc1ccc(Cl)cn1 do in these assays?
aSyn rescue: 8%; FUS suppressor: inactive; TDP43 rescue: 11µM*; Abeta yeast res: inactive

What do the screens show for `O=C1CC(c2cccc(Cl)c2)c2cc3c(cc2N1)CCC3` (stereo not drawn)?
aSyn rescue: 4µM*; FUS suppressor: inactive; TDP43 rescue: -1%; Abeta yeast res: inactive

How did N/C(=N\OC(=O)Cc1cccs1)c1cccc([N+](=O)[O-])c1 do in these assays?
aSyn rescue: 28%; FUS suppressor: inactive; TDP43 rescue: 11µM*; Abeta yeast res: inactive

Results for CCC12CC3CC(C1)CC(C(=O)O)(C3)C2 ?
aSyn rescue: 0%; FUS suppressor: inactive; TDP43 rescue: 14µM*; Abeta yeast res: inactive

How did COc1ccc(-c2noc(N3CCC(C(=O)N(C)c4ccccc4)CC3)n2)cc1 do in these assays?
aSyn rescue: 2%; FUS suppressor: inactive; TDP43 rescue: 16µM*; Abeta yeast res: inactive

What do the screens show for `CC1(C)CC(N2CCN(CCO)CC2)=CC(=S)N1`?
aSyn rescue: 18µM*; FUS suppressor: inactive; TDP43 rescue: inconclusive; Abeta yeast res: inactive

How did Oc1cc2cc(-c3csc(-c4ccc(F)cc4)n3)ccc2[nH]1 do in these assays?
aSyn rescue: -15%

How did Clc1ccccc1Nc1nc(-c2ccncc2)nc2ccccc12 do in these assays?
aSyn rescue: 1%; FUS suppressor: inactive; TDP43 rescue: 35µM*; Abeta yeast res: inactive

How did CN(Cc1ccccc1)S(=O)(=O)c1cccc(C(=O)OCc2cccc([N+](=O)[O-])c2)c1 do in these assays?
FUS suppressor: inactive

Results for Cc1ccc2c(c1)N(Cc1ccccc1)C(=O)C(C)O2 (stereo not drawn) ?
aSyn rescue: 13%; FUS suppressor: inactive; TDP43 rescue: inconclusive; Abeta yeast res: inactive
